Rows were chosen to be rich in hits. Some 1.2% of all compounds tested hit in one or more screens of this group.
GSH bead fluor: GSH bead compound fluorescence profile; GSH beads flow cytometry, compound fluorescence 488/530 nm; active compounds read high; fluorescence (KMESF) at 10 µM; 190,000 compounds, 0.25% hits; AID 1776; in the data active = fluorescence above about 89;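 note: glutathione beads carrying GST-tagged Bcl family fusion proteins plus one bare bead set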
Avidin fluor: avidin bead compound fluorescence profile; AID 1775; fluorescence (KMESF) at 10 µM; Avidin beads, compound fluorescence 488/530 nm, flow cytometry; active compounds read high; 220,000 compounds, 0.38% hits; in the data active = fluorescence above about 47
RGS8-Gao reg: regulators of human RGS8-Galphao interaction | multiplexed bead flow cytometry, RGS8-Galphao binding; actives lie on both sides | response (percent of control binding), % at 10 µM | 220,000 compounds, 0.34% hits | AID 1423; in the data active = response below about 60% or above about 140%; inactive = in between;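 note: Galphao activated as the GDP aluminium fluoride complex binding bead-coupled RGS8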
Target sequence (P09471 whole entry, looked up): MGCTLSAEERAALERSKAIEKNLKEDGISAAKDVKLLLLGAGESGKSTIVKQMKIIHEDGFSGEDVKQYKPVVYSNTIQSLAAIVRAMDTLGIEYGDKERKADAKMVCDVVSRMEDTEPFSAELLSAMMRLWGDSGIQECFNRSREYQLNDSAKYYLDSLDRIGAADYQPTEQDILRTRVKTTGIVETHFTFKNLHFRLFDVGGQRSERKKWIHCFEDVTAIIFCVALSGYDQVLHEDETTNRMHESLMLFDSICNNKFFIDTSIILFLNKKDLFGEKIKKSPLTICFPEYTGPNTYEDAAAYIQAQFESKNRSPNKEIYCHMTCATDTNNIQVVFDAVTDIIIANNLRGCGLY
RGS4-Gao reg: human RGS4-Galphao interaction regulation | P09471 | 220,000 compounds, 0.33% hits | binding response (% of control), % at 10 µM | Multiplexed bead flow cytometry, RGS4-Galphao binding; actives lie on both sides; in the data active = binding response below about 49% or above about 150%; inactive = in between;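 note: fluorescent Galphao activated with aluminum fluoride binding bead-coupled RGS4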
RGS16-Gao: RGS16-Galphao interaction regulator (human); O15492+P09471; bead-based flow cytometry RGS16-Galphao binding, fluorescence; actives lie on both sides; binding response (% of control), % at 10 µM; 220,000 compounds, 0.38% hits; AID 1441;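 note: Galphao activated by GDP with aluminum fluoride before binding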
RGS7-Gao: human RGS7-Galphao interaction regulation; 220,000 compounds, 0.35% hits; AID 1439; Multiplexed bead flow cytometry, RGS7-Galphao binding; actives lie on both sides; binding response (% of control), % at 10 µM; in the data active = binding response below about 49% or above about 150%; inconclusive = no clear call, values can overlap the other calls; inactive = in between;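 note: fluorescent Galphao held in activated GDP-AlF4 state binding bead-coupled RGS7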
RGS-Gao: modulates binding between human RGS4 and Galphao | shares compounds with RGS16-Gao | multiplexed bead flow cytometry, RGS–Galpha-o binding | RGS4–Galpha-o binding response, % at 10 µM | 1,600 compounds, 99% hits | AID 1504;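 note: fluorescently labeled Galpha-o bound to GDP with aluminium fluoride binding biotinylated RGS beads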
Avidin counter: biotin-avidin bead binding disruption counter-screen | shares compounds with RGS16-Gao | streptavidin beads, fluorescein-biotin binding, flow cytometry | inhibition, % at 10 µM | 1,700 tested, under 10 active;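 active = inhibition above 50%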;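 note: median green fluorescence of gated singlet beads compared with DMSO control wells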
RGS8-Gao confirm: confirmation of regulators of human RGS8-Galphao interaction; shares compounds with RGS16-Gao; bead-based flow cytometry RGS8-Galphao binding, fluorescence; actives lie on both sides; binding response (% of control), % at 10 µM; 1,700 compounds, 3% hits; AID 1836; in the data active = binding response below about 72% or above about 130%; inactive = in between;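 note: Galphao activated as GDP AlF4 complex before binding bead RGS8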
RGS7-Gao single: RGS7-Galphao interaction regulation, single point confirmation | shares compounds with RGS16-Gao | bead-based flow cytometry RGS7-Galphao binding; actives lie on both sides | response (percent of control binding), % at 10 µM | 1,700 compounds, 7.8% hits | AID 1837; in the data active = response below about 75% or above about 130%; inactive = in between;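 note: fluorescent Galphao activated with GDP and aluminum fluoride binding bead-coupled RGS7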
RGS16-Gao conf: confirmation of regulators of human RGS16-Galphao interaction | shares compounds with RGS16-Gao | bead-based flow cytometry, RGS16-Galphao binding; actives lie on both sides | response (% of control binding), % at 10 µM | 1,700 compounds, 4% hits; in the data active = response below about 74% or above about 130%; inactive = in between;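 note: Galphao activated as the GDP aluminium fluoride complex binding bead-coupled RGS16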
RGS4-Gao single: RGS4-Galphao interaction regulation, single point confirmation; shares compounds with RGS16-Gao; RGS4-Galphao binding, multiplexed bead flow cytometry; actives lie on both sides; binding response (% of control), % at 10 µM; 1,700 compounds, 4% hits; in the data active = binding response below about 74% or above about 130%; inactive = in between
RGS19-Gao single: RGS19-Galphao interaction regulation, single point confirmation; response (percent of control binding), % at 10 µM; bead-based flow cytometry RGS19-Galphao binding; actives lie on both sides; 1,700 compounds, 5% hits; AID 1841; shares compounds with RGS16-Gao; in the data active = response below about 50% or above about 160%; inactive = in between
Target sequence (P09471 whole entry, looked up): as above
Target sequence (P49795 whole entry, looked up): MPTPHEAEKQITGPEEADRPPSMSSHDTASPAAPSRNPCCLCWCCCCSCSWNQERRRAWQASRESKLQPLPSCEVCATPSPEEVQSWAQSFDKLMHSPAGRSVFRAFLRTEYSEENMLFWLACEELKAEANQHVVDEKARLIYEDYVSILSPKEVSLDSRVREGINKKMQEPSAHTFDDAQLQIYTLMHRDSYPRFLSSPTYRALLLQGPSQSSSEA
Of the large screens only hits and unclear results are named; the others gave an inactive call (follow-up assays come after a bar, where shown); [ ] = dose if it differs, or a comment. Unless noted, the rule behind the calls is not given here.

CCOC(=O)c1c(NC(=O)CSc2nc3ccccc3o2)sc(C(C)=O)c1C	RGS8-Gao reg 7.6, RGS4-Gao reg 1.8, RGS16-Gao -3.6, RGS7-Gao 2.6 | Avidin counter inactive | RGS8-Gao confirm inactive | RGS7-Gao single inactive | RGS16-Gao conf inactive | RGS4-Gao single inactive | RGS19-Gao single inactive
NC(=O)C1CCN(C2=C(NS(=O)(=O)c3ccccc3)C(=O)c3ccccc3C2=O)CC1	RGS8-Gao reg 19, RGS4-Gao reg 26, RGS16-Gao 16, RGS7-Gao inconclusive (no result: GSH bead fluor) | Avidin counter inactive | RGS8-Gao confirm inactive | RGS7-Gao single inactive | RGS16-Gao conf inactive | RGS4-Gao single inactive | RGS19-Gao single inactive
CCCCC(CCC(=O)Nc1cccc([N+](=O)[O-])c1)C(=O)O (configuration not stated)	RGS7-Gao inconclusive (no result: GSH bead fluor)
CCOC(=O)Cc1csc(NC(=O)c2cc3c(s2)CCCC3)n1	none
CSc1ncc(Cl)c(C(=O)Nc2ccccc2Br)n1	RGS7-Gao inconclusive (no result: GSH bead fluor)
COC(OC)c1ccnc(-c2ccc(OC(=O)c3cccs3)cc2)n1	RGS8-Gao reg 15, RGS4-Gao reg 23, RGS16-Gao 13, RGS7-Gao inconclusive | Avidin counter inactive | RGS8-Gao confirm inactive | RGS7-Gao single inactive | RGS16-Gao conf inactive | RGS4-Gao single inactive | RGS19-Gao single inactive
O=c1[nH]c(CSc2nnc3ccccn23)nc2cc(C(F)(F)F)ccc12	none
Cc1ccc(C(=O)N/N=C2\SCC(=O)N2c2cc(C)ccc2C)cc1	RGS16-Gao 22 | RGS-Gao 81 | Avidin counter inactive | RGS8-Gao confirm inactive | RGS7-Gao single inactive | RGS16-Gao conf inactive | RGS4-Gao single inactive | RGS19-Gao single inactive
Cn1ccnc1SCC(=O)n1c2c(c3ccccc31)CCCC2	RGS8-Gao reg 54.9 | RGS-Gao 59.9 | Avidin counter inactive | RGS8-Gao confirm inactive | RGS7-Gao single inactive | RGS16-Gao conf inactive | RGS4-Gao single inactive | RGS19-Gao single inactive
Cc1ccc(N2CCN(CCc3nc4cc(NS(C)(=O)=O)ccc4n3C)CC2)cc1	RGS8-Gao reg 147[activator] | RGS-Gao 120 | Avidin counter inactive | RGS8-Gao confirm inactive | RGS7-Gao single inactive | RGS16-Gao conf inactive | RGS4-Gao single inactive | RGS19-Gao single inactive
COc1ccc(N(CC(=O)Nc2ccc(F)c(Cl)c2)S(=O)(=O)c2c(C)noc2C)cc1	none
Cc1cc2c3c(ccc(C)c3n1)N=CN2c1ccccc1	none (no result: Avidin fluor, RGS8-Gao reg, RGS4-Gao reg, RGS16-Gao, RGS7-Gao) | Avidin counter inactive | RGS8-Gao confirm inactive | RGS7-Gao single inactive | RGS16-Gao conf inactive | RGS4-Gao single inactive | RGS19-Gao single inactive
O=C(CSc1nnc(-c2ccc(F)cc2)o1)Nc1ccc(S(=O)(=O)N2CCCC2)cc1	none
CCC(C)NC(=O)CCC(=O)NNc1nc2ccccc2c2nc(C)nn12 (configuration not stated)	none
Cc1ccc(S(=O)(=O)N2CCN(C(=O)c3cccc(F)c3)CC2)cc1	Avidin fluor 172, RGS7-Gao 264[activator] | RGS-Gao 125 | Avidin counter inactive | RGS8-Gao confirm inactive | RGS7-Gao single inactive | RGS16-Gao conf inactive | RGS4-Gao single inactive | RGS19-Gao single inactive
CCOC(=O)c1sc(NC(=O)CSc2nnc(Cc3ccccc3)o2)c(C#N)c1C	RGS16-Gao 18.7 | RGS-Gao 101.3 | Avidin counter inactive | RGS8-Gao confirm 69.5 | RGS7-Gao single 143.4[activator] | RGS16-Gao conf 50.7 | RGS4-Gao single inactive | RGS19-Gao single 32.5
COc1ccccc1NC(=O)Cn1c(=O)n(-c2ccccc2)c(=O)c2oc3ccccc3c21	none
O=c1oc2ccccc2c(O)c1C=Nc1cccnc1	none
Cc1ccc2c(c1)NC(=O)C(CC(=O)NCc1ccc(F)cc1)O2 (configuration not stated)	none
CN1C(=O)C(O)(CC(=O)c2ccccc2O)c2cc(Br)ccc21 (configuration not stated)	RGS8-Gao reg 147.5[activator] | RGS-Gao 116.7 | Avidin counter inactive | RGS8-Gao confirm inactive | RGS7-Gao single inactive | RGS16-Gao conf inactive | RGS4-Gao single inactive | RGS19-Gao single inactive
Cc1nc2c3ccccc3nc(NNC(=O)CCC(=O)NC(C)C)n2n1	RGS16-Gao 4.1 | RGS-Gao 89 | Avidin counter inactive | RGS8-Gao confirm inactive | RGS7-Gao single inactive | RGS16-Gao conf inactive | RGS4-Gao single inactive | RGS19-Gao single inactive
O=C(CSc1ncccn1)Nc1ncc(C(F)(F)F)cc1Cl	none
NS(=O)(=O)c1ccc(CNC(=O)/C=C/c2ccco2)cc1	RGS7-Gao inconclusive (no result: GSH bead fluor) | Avidin counter inactive | RGS8-Gao confirm inactive | RGS7-Gao single inactive | RGS16-Gao conf inactive | RGS4-Gao single inactive | RGS19-Gao single inactive
CCN1C(=O)/C(=C/N2CCc3ccccc3C2)SC1=S	none (no result: GSH bead fluor, Avidin fluor, RGS8-Gao reg, RGS4-Gao reg, RGS16-Gao, RGS7-Gao) | Avidin counter inactive | RGS8-Gao confirm inactive | RGS7-Gao single inactive | RGS16-Gao conf inactive | RGS4-Gao single inactive | RGS19-Gao single inactive
CC(C)(C)c1ccc(N=C2SCC(=O)N2Cc2cccs2)cc1	RGS7-Gao inconclusive (no result: GSH bead fluor)
CCC(CC)C(=O)c1c[nH]c(C(=O)NCc2ccccn2)c1	none
CC(=O)c1ccc(OCCn2cnc3ccccc32)cc1	RGS16-Gao 192[activator] | RGS-Gao 112 | Avidin counter inactive | RGS8-Gao confirm inactive | RGS7-Gao single inactive | RGS16-Gao conf inactive | RGS4-Gao single inactive | RGS19-Gao single inactive
O=C(NC(=S)Nc1ccc(N2CCOCC2)cc1)c1ccc2c(c1)OCCO2	none
Cc1ccc(CNC(=O)CSc2nc3ccsc3c(=O)n2NC(=O)c2ccccc2)cc1	none
Cc1ccc(-n2cccc2/C=C2/C(=N)N3C(=NC2=O)SN=C3S(C)(=O)=O)cc1Cl	RGS7-Gao 45 | RGS-Gao 72
